Compound activity from PubChem BioAssay.
Shown are actives, neighbours in structure and some others; about 3.1% of the full set was active somewhere.
Peg3 imprint – induces erasure of genomic imprints in mouse ES cells; Potency, µM (doses to about 60.7 µM), for inactives: at the highest dose activity change, positive = activation, hits mostly activators; mouse ES Peg3-LacZ reporter, beta-gal luminescence, 40 h; AID 1948; 0.02% of 110,000 active
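Readout: BetaGlo luminescence (5 min, room temp) for LacZ from the normally silent maternal Peg3 allele in female Peg3LacZ-Neo ES cells. Cells 300/well, 40 h, 37C, 5% CO2. Data normalized per plate to negative controls.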
IkB sig inh – inhibitors of IkB signaling in ABC-DLBCL cells. ABC-DLBCL IkBa-CBG/CBR dual luciferase ratio, 4 h; response scale: scaled: untreated 0%, proteasome inhibitor 100%. Potency, µM (doses to about 57.1 µM), without a hit: top-dose IkBa stabilization activation. 0.04% of 110,000 active. AID 445; active = well fitted curve in the direction sought with a large enough effect in the signal ratio, not every such curve was filed as active; inconclusive = small, poorly fitted or top-dose-only effect, or a change in a side signal; the % refers to the signal ratio;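 also: the direction sought is a rising ratio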
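Luminescence ratio of IκBα-fused green versus native red beetle luciferase in OCI-Ly3 cells, 4 h post-doxycycline with compound; red signal alone, scaled from basal (0%) to zero light (-100%), flagged nonspecific or cytotoxic effects.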
TSHR ag – TSH receptor (human) agonism | HEK293-CNG-TSHR cells (CNG channel as cAMP sensor), membrane potential dye, cAMP | P16473 | 0.48% of 73,000 active | AID 926 | Potency, µM (top dose mostly 57.1 µM), for inactives: at the highest dose activation, actives largely listed as activators; active = well fitted activation curve with a large enough effect in the main read-out, with a control signal flat, not every such curve was filed as active; inconclusive = small, poorly fitted or top-dose-only effect, or a change in a side signal; inactive = no such curve, though single readings can be large or run the other way; % of control where 0% means no effect;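 also: the control signal comes from parental cells without the receptor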
Target sequence (P16473 whole entry, looked up): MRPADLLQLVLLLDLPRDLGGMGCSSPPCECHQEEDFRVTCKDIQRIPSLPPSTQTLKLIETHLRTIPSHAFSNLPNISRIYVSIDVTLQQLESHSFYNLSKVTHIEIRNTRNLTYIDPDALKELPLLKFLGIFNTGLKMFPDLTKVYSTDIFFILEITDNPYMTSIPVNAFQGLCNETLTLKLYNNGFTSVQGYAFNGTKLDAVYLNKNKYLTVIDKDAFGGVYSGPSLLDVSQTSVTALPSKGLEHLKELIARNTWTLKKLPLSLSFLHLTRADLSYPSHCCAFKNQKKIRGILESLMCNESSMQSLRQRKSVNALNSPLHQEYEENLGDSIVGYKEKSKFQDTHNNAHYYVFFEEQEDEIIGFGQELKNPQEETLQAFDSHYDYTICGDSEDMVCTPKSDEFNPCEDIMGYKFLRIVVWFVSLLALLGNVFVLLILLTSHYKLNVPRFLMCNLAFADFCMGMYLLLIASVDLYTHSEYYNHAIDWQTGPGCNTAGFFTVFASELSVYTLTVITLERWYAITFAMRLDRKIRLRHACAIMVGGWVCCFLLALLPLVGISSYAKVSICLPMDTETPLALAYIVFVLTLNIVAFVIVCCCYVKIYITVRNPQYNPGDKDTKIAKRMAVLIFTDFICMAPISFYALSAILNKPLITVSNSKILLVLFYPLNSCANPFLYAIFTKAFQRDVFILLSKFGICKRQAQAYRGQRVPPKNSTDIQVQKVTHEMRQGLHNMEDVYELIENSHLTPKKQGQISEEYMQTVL
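HEK 293 cells stably expressing TSHR and a cAMP-gated CNG channel; parental CNG-only cells as counterscreen. Cells preloaded 60 min with membrane potential dye plus 100 uM RO 20-1724, then compound 30 min; fluorescence read at 590 nm.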
p53ts 39C kill – kills p53ts cells at the nonpermissive temperature. H1299-p53A138V viability at 39C, ATP luminescence, 24 h. Potency, µM (series often up to 46.1 µM), without a hit: at the highest dose activity change, negative = cell killing, actives largely listed as cytotoxic. 1.5% of 130,000 active. AID 902; also: % is scaled to controls: 0 for no effect and ±100 for the full control effect; nearly all actives have a fitted effect of over 55% in size
p53ts 32C tox – cytotoxicity in p53ts cells at permissive temperature | Potency, µM (highest dose often 46.1 µM), inactives show at the highest dose activity change, negative = cytotoxicity, hits mostly cytotoxic | 0.93% of 130,000 active | AID 924 | H1299-p53A138V at 32C, ATP luminescence viability, 24 h;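 also: 0% = DMSO and -100% = full killing by reference compound; nearly all actives have a fitted effect of over 55% in size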
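H1299-p53 A138V cells (temperature-sensitive p53) exposed 24 h to up to 46 uM compound at 32C, where p53 is wild-type in conformation. Viability read as ATP luminescence and normalised to DMSO and 100 uM tamoxifen. AC50 fitted with the Hill equation.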
HEK293 cAMP ctrl – parental HEK293 cAMP activation (counter-screen); parental HEK293 CNG cAMP sensor, membrane potential fluorescence; Potency, µM (series often up to 57.1 µM), inactives show at the highest dose activation, hits mostly activators; 2.5% of 73,000 active; AID 938; also: % of control where 0% means no effect; nearly all actives have a fitted effect of over 55% in size
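Parental HEK 293 cells stably expressing a modified CNG channel (no TSHR) report cAMP rise as membrane depolarization. Membrane potential dye with 100 uM RO 20-1724 was loaded for 60 min at room temperature, then compound added for 30 min; fluorescence read at 590 nm.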
An asterisk follows results filed as active; ? = inconclusive; · = no result shown; [ ] = remark or other dose. Unless noted, calls follow the shape of the dose curve; as a rule, active = well fitted curve in the direction sought with a large enough effect; inconclusive = small, poorly fitted or top-dose-only effect, or another doubt; inactive = no such curve, though single readings can be large; an effect the other way counts as inactive or inconclusive. Potency is read from the fitted curve at half-maximal effect.

SMILES	Peg3 imprint	IkB sig inh	TSHR ag	p53ts 39C kill	p53ts 32C tox	HEK293 cAMP ctrl
O=S(=O)(c1ccccc1)N1CCC2(CC1)CN(c1ccncc1)C2	·	-0.8%[11.4 µM]	4.5%	-8.3%	-7.4%	3.4%
CCOc1ccc(CNC(=O)CCC(=O)N2CC(C)Sc3ccccc32)cc1 (stereo not drawn)	-16.6%[10.9 µM]	?	·	15.3%	-6.4%	·
CCC/C=C(\CCC)C(NC(=O)C(C)(C)C)c1ccc(C(=O)OC)cc1 (stereo not drawn)	-22.2%	·	?	5.5%	1.6%	15.8µM*
CCOc1ccc(-c2nnc(SCC(=O)NCc3ccc(C)cc3)nc2-c2ccc(OCC)cc2)cc1	-13.7%[10.9 µM]	-0.5%	·	-18.1%	6.7%	·
COc1ccc(C2C(C(=O)Nc3cc(C)on3)c3ccccc3C(=O)N2C)cc1 (stereo not drawn)	20.2%	1.9%	?	0.9%	0.7%	?
O=C1[C@@H]2C=CC=CC2=NC(=S)N1CCN1CCC(=C(c2ccc(F)cc2)c2ccc(F)cc2)CC1	·	17.3%	?	42.4%	31.5%	?
C[C@]12C=CC(=O)C=C1CC[C@@H]1[C@H]3C[C@@H](O)[C@](O)(C(=O)CO)[C@]3(C)C[C@H](O)[C@]12F	·	?	5.1%	·	·	-0.8%
O=C(COc1ccccc1)Nc1cccc(-c2nnc(-c3ccccc3)o2)c1	-37.7%	?	?	-15.2%	-16.2%	25.1µM*
COc1ccc(CCNc2oc(COc3cccc(C)c3)nc2C#N)cc1OC	14.3%[10.9 µM]	?	·	-4.7%	3.8%	·
O=c1cnc2cnc(Oc3ccccc3)nc2n1Cc1cccs1	·	-3.7%[11.4 µM]	?	12.4%	18.3%	20µM*
CN(C)c1ccc(Nc2nc(-c3cccnc3)cs2)cc1	-87.4%	1.9%	10.3%[11.4 µM]	3.16µM*	3.16µM*	-15.3%[11.4 µM]
O=C(Nc1ccc(Cl)cc1)N1CCC(c2ccccc2)C1 (stereo not drawn)	-18.0%[10.9 µM]	?	·	12.6µM*	?	·
Cc1ccc2c(c1)c1c(c(=O)n(-c3ccccc3)c(=O)n1CC(=O)c1ccc(F)cc1)n2C	26.5%[10.9 µM]	-0.9%	·	1.3%	5.3%	·
Cc1oc(-c2ccc(Cl)cc2)nc1CN1CCCC(C(=O)NCCc2ccccc2)C1 (stereo not drawn)	-12.1%[10.9 µM]	?	·	?	-13.4%	·
COC(=O)c1ccc(COC(=O)C23CC4CC(CC(O)(C4)C2)C3)o1	-16.4%	0.1%	25.1µM*	3.7%	5.7%	6.7%
COc1ccc(NC(=O)CCN2CCN(CCO)CC2)c(OC)c1	23.6%[10.9 µM]	-0.2%	·	25.4%	4.7%	·
COc1cccc(CNC(=O)c2cc3c(=O)oc4ccc(C)cc4c3s2)c1	5.8%[10.9 µM]	-1.1%	·	?	-16.2%	·
O=C(NC1CCCCC1)C(c1ccco1)N(Cc1cccnc1)C(=O)C1COc2ccccc2O1 (stereo not drawn)	-6.3%	-0.2%	?	5.5%	0.2%	15.8µM*
CN(C)c1ccc(-c2nc(N3CCNCC3)c3ccccc3n2)cc1	-65.1%	-4.9%[11.4 µM]	?	10µM*	12.6µM*	-77.6%
Cc1nn(-c2ccccc2)c2c1/C(=N/O)CC(C)(C)C2	-0.9%	1.9%	?	-12.3%	13.2%	25.1µM*
O=C(NCc1ccccc1Cl)c1cccc(NC(=O)c2ccccc2)c1	·	·	·	5.6%	·	·
CC1CCN(c2nc3ccc(C(=O)O)cc3s2)CC1	·	·	-3.9%	?	10µM*	1.5%
CCOC(=O)Cc1c(C)nc2c(-c3cccc(Br)c3)c[nH]n2c1=O	-29.6%	?	-28.5%	12.6µM*	?	-23.0%
Cc1cc(C)n(CCc2nc(-c3cc4ccccc4o3)cs2)n1	8.1%	-6.5%	?	-12.2%	-4.6%	15.8µM*
CC(=O)NC1CC(=O)N(c2ccc3c(c2)OCCO3)C1 (stereo not drawn)	4.3%[10.9 µM]	-2.2%	·	10.2%	-1.8%	·
SMILES	Peg3 imprint	IkB sig inh	TSHR ag	p53ts 39C kill	p53ts 32C tox	HEK293 cAMP ctrl
CCC#CCOCC(=O)Nc1ccccc1	-6.9%	·	0.3%	0.9%	8.2%	-4.0%
CCOc1ccc(CCNC(=O)CSCc2nc(-c3cccc(C)c3)oc2C)cc1OCC	-13.2%[10.9 µM]	?	·	-14.7%	0.3%	·
Cc1ccc2[nH]c(CSc3nnc(C)s3)cc(=O)c2c1	2.6%[10.9 µM]	-0.8%	·	-2.7%	1.1%	·
Cc1ccc(CNC(=O)C2c3ccccc3C(=O)N(C)C2c2c[nH]c3ccccc23)o1 (stereo not drawn)	-15.5%	?	?	1.1%	22.5%	25.1µM*
NCCCCCCNS(=O)(=O)c1ccc2c(Cl)cccc2c1	-17.4%	?	3.4%	31.6µM*	17.4%	15.2%
CCOc1ccc(NC(=O)CSC2=Nc3ccccc3C3=NC(CC(=O)NCc4cccs4)C(=O)N23)cc1 (stereo not drawn)	-6.8%[10.9 µM]	?	·	-23.3%	5.8%	·
CCCN(c1ccccc1CC)S(=O)(=O)c1ccc2c(c1)CC(C)N2C(=O)C1CC1 (stereo not drawn)	-17.9%[10.9 µM]	-1.4%	·	-11.8%	8.2%	·
COc1ccc(C)cc1NC(=O)CSc1nnc(-c2ccc(C)cc2)o1	-68.9%	5.7%	?	?	8.9%	?
Cc1ccc(NC(=O)c2nc(S(C)(=O)=O)ncc2N(Cc2ccccc2)Cc2ccco2)c(C)c1	-14.5%[10.9 µM]	?	·	14.6%	-7.4%	·
CCOC(=O)c1c(-c2ccc(C)o2)csc1NC(=O)CSc1nncs1	-23.6%	?	?	-15.4%	8.8%	25.1µM*
Cc1ccc(OCCSc2nc(-c3ccccc3C)nc3cc(=O)[nH]n23)cc1Cl	22.7%[10.9 µM]	?	·	25.1µM*	7.9%	·
Oc1ccc(NCc2ccc(OCc3ccccc3Cl)cc2)cc1	-65.0%[10.9 µM]	?	·	10µM*	?	·
CCc1ccc(-n2nc(C)c3c(C(=O)Nc4cccc(C(F)(F)F)c4)cc(C)nc32)cc1	-6.1%[10.9 µM]	?	·	6.1%	-5.5%	·
Cc1nn(-c2ccccc2C(=O)O)c(=O)c2ccccc12	-4.4%	-1.9%	10µM*	13.1%	2.5%	-3.2%
COc1cccc(-c2nnc(SCC(=O)N(C(C)C)C(C)C)o2)c1	-8.1%	-3.5%	?	-24.2%	-5.4%	15.8µM*
Fc1ccc(-c2cn3cc(Cc4ccccc4)sc3n2)cc1	-23.7%[10.9 µM]	?	·	5.01µM*	2.24µM*	·
Cc1ccccc1Cn1c(=O)n(Cc2ccc3c(c2)OCO3)c(=O)c2oc3ccccc3c21	26.4%[10.9 µM]	-1.0%	·	28.0%	-3.2%	·
O=C(CSC1=Nc2ccccc2N=C(c2ccc(F)cc2)C1)Nc1ccc(Cl)cc1	-12.3%[10.9 µM]	?	·	?	5.8%	·
